Laboratory results taken from PubChem BioAssay AID624296 (National Center for Advancing Translational Sciences (NCATS), 2012).
About 9,900 (2.8%) of roughly 350,000 compounds were called active. Another 15% or so got no clear call; they are omitted. Calls come from the whole dose curve; as a rule, active = well fitted activation curve with a large enough effect; inconclusive = small, poorly fitted or top-dose-only effect; inactive = no such curve, though single readings can be large or run the other way. What follows is part of a selection rich in actives, with near analogues and random picks from the rest. Where a call stands in place of a potency, no number is given.

Test: A quantitative high throughput screen for small molecules that induce DNA re-replication in MCF 10a normal breast cells. Note: nearly all actives have a fitted effect of over 50% in size.
Conditions: MCF 10A DNA re-replication, Hoechst nuclear intensity, 48 h; series mostly up to 46.1 µM
Potency is the fitted concentration of half-maximal effect.

SMILES | Potency
CN(CC(=O)Nc1ccc(C(N)=O)cc1)S(=O)(=O)c1ccc2c(c1)OCCO2 | inactive
Cc1ccccc1-c1cc(C(=O)NCc2cccs2)n(CC2CC(c3cccnc3)=NO2)n1 (stereo not drawn) | inactive
CCOc1ncccc1C(=O)OCC(=O)Nc1cccc(S(=O)(=O)N2CCCCCC2)c1 | inactive
O=C(O)CCC(=O)N(Cc1ccccc1)Cc1ccccc1 | 0.731 µM (active)
O=C(N[C@@H](Cc1c[nH]c2ccccc12)C(=O)O)OCC1c2ccccc2-c2ccccc21 | inactive
COCCNC(=O)COc1ccc(N(C)S(=O)(=O)c2ccc3ccccc3c2)cc1 | inactive
CNS(=O)(=O)c1cccc(C(=O)OCCCC(=O)c2ccccc2)c1 | inactive
O=C(O)c1ccc(N/N=C/c2ccc3ncccc3c2)cc1 | inactive
Cc1[nH]c2ccccc2c1SCC(=O)Nc1nccs1 | 0.651 µM (active)
C[C@H](NS(=O)(=O)c1ccc(Cl)cc1)C(=O)OCC(=O)N1CCOCC1 | inactive
CC(C)c1nccn1S(=O)(=O)c1cc([N+](=O)[O-])ccc1Cl | inactive
Cc1cc(NC(=O)COc2ccc(Cl)cc2Cl)n(CCC#N)n1 | inactive
O=C(CSc1ccccc1)Nc1cccc(S(=O)(=O)N2CCCCC2)c1 | inactive
Cc1cc(NC(=O)CSc2nc3cc(Cl)ccc3c(=O)n2Cc2ccco2)no1 | 18.4 µM (active)
Cc1cnc(NC(=O)c2ccc(Cl)nc2)s1 | inactive
FC(F)(F)c1cc(-c2cccs2)nc(NCc2ccco2)n1 | inactive
CCOC(=O)c1c(-c2ccccc2)csc1NC(=S)NC(=O)c1ccccc1 | inactive
Cc1ccc2c(O)c(Cc3ccccc3)c(=O)[nH]c2n1 | inactive
O=C(NCCCN1CCOCC1)c1cn(-c2ccccc2)nc1-c1ccc(F)cc1 | inactive
O=C(OCCN1C(=O)c2ccccc2C1=O)[C@@H]1CC(O)CN1S(=O)(=O)c1ccccc1[N+](=O)[O-] (stereo partly drawn) | inactive
Cc1nc2ccc(NC(=O)C3CCCCC3)cc2s1 | inactive
O=C(NCc1ccc2c(c1)OCO2)c1cc([N+](=O)[O-])ccc1N1CCOCC1 | 5.8 µM (active)
COc1ccc(CNC(=O)CN2C(=O)c3ccccc3S2(=O)=O)cc1 | inactive
CN1CCN(CC(O)COCc2ccc3c(c2)OCO3)CC1 (stereo not drawn) | 20.6 µM (active)
Cc1cccc(N(CC(=O)Nc2ccc(-c3nc4ccc(C)cc4s3)cc2)S(C)(=O)=O)c1 | 14.6 µM (active)
Cc1nn(-c2ccccc2)c(C)c1C(=O)OCC(=O)NC(=O)NC1CCCCC1 | inactive

SMILES | Potency
O=C(NCCN1CCOCC1)c1cc(-c2cccs2)nc2ccccc12 | inactive
CCCN(CC1CC1)C(=S)NC(=O)c1ccccc1Br | inactive
CCOC(=O)CSc1nnc(NC(=O)c2cccc(S(=O)(=O)N3CCCC3)c2)s1 | inactive
CCCn1nc(C(=O)OCc2nc(N)nc(Nc3ccccc3C)n2)c2ccccc2c1=O | inactive
COc1ccc(C(C[N+](=O)[O-])n2nc(C)cc2C)cc1 (stereo not drawn) | 13 µM (active)
COCC(=O)N=Nc1c(O)[nH]c2ccccc12 | inactive
CN(Cc1cccs1)C(=O)CN1C(=O)c2ccccc2S1(=O)=O | inactive
Cc1cccc(OCc2nnc(SCn3nnc4ccccc4c3=O)o2)c1 | inactive
O=C(CN1CCCSc2ccccc21)N1CCN(S(=O)(=O)c2ccccc2)CC1 | inactive
Cc1cc(N2CCN(c3ccccc3)CC2)nc(N2CCOCC2)n1 | inactive
CCCCOC(=O)Cn1c(=O)n(CC(=O)OCCCC)c2cc(C)ccc21 | inactive
Cc1cccc(Nc2nnc(SCC(=O)c3c(N)n(C4CC4)c(=O)[nH]c3=O)s2)c1C | inactive
CC(=O)Oc1ccc(N(C(C)=O)S(=O)(=O)c2ccc3ccccc3c2)cc1Br | 13 µM (active)
CC(CNC(=O)Cn1cnc2c(OCc3ccccc3)ncnc21)c1ccccc1 (stereo not drawn) | inactive
CCC(=O)c1cc(F)ccc1OCC(=O)Nc1ccc2c(c1)OCCO2 | inactive
O=C(O[C@H]1[C@H](Cc2ccccc2)NS(=O)(=O)[C@H]2C[C@@H]3C=C[C@]12O3)c1ccc([N+](=O)[O-])cc1 | inactive
CC(C)(C)OC(=O)N[C@H](C(=O)OC(C)(C)C)c1ccc(Br)cc1 | inactive
COc1cccc(CC(=O)Nc2ccc(-c3csc(C)n3)cc2)c1 | 9.2 µM (active)
CCCCn1c(=O)c(C(C)=O)c(O)c2ccccc21 | inactive
Cc1nnc(N/N=C/c2ccccn2)[nH]c1=O | 2.59 µM (active)
O=S(=O)(c1ccc(F)cc1)N1CCN(Cc2ccccc2C(F)(F)F)CC1 | inactive
C=CCN1C=C(C(=O)c2ccccc2)C(=O)CC1 | inactive
CC(C)=C(NC(=O)c1ccccc1)C(=O)N/N=C(\C)c1ccccc1O | inactive
COc1ccc(CNC(=O)C[C@H]2C[C@H](C(=O)N3CCOCC3)[C@@]3(C)c4[nH]c5cc(CCC(=O)N(C)C)ccc5c4CCN3C2=O)cc1OC | inactive
CCOc1ccc(C(=O)CCN2CCOCC2)cc1 | 18.4 µM (active)
COc1cc(C2CC(=O)Oc3cc(OC)c(OC)c(OC)c32)cc(OC)c1OC (stereo not drawn) | inactive

SMILES | Potency
CC(C)(C)NS(=O)(=O)NC(=O)C1=C(N2CCCC2)COC1=O | inactive
COc1ccc(CNc2ncnc3ccccc23)cc1 | inactive
COc1cc(/C=C/CNC[C@H]2O[C@@H](n3cnc(C(N)=O)n3)[C@H](O)[C@@H]2O)ccc1O | inactive
Cc1ccnc(SCCn2c(Br)nc3c2c(=O)[nH]c(=O)n3C)n1 | inactive
CC(C)Oc1ccc(CCC(=O)NNC(=S)NCc2ccccc2)cc1 | inactive
O=C(COC(=O)c1cccnc1Cl)NC(=O)NC1CCCCC1 | inactive
COc1ccc(/C=N/Nc2nc3ccccc3c(=O)[nH]2)cc1 | inactive
NC(=O)c1ccc(N2CCCC2)nc1 | inactive
COc1ccc(C2CC(=O)Nc3sc(=N)c4c(N)c(C#N)c(N)nc4c32)cc1OC (stereo not drawn) | inactive
Cc1ccc(S(=O)(=O)NCCNC(C)c2ccc(Br)cc2)cc1 (stereo not drawn) | inactive
Cc1cc(N2C(=O)C(O)=C(C(=O)c3ccc(C)o3)C2c2ccc(OCc3ccccc3)cc2)no1 (stereo not drawn) | 20.6 µM (active)
Cn1c(CO)cnc1SCc1ccccc1 | inactive
O=C(CCc1nnc(Cc2ccc3c(c2)OCO3)o1)NCCc1ccccc1Cl | 20.6 µM (active)
COc1ccc(/C=C/C(=O)OCC(=O)NC2CCCCCC2)cc1OC | inactive
CC(C)c1ccc2c(c1)c(SC(C)(C)C)c(CC(C)(C)C(=O)O)n2Cc1ccc(Cl)cc1 | 2.91 µM (active)
C[C@H](O)[C@@H]1C(=O)N2CCc3ccc(N4CCOCC4)cc3[C@@H]2C[C@@H]1N(C)C(=O)C(C)(C)C | inactive
O=c1c2cc(Br)ccc2nc(-c2cccc(Cl)c2)n1O | 2.91 µM (active)
O=C1C[C@@H]2c3c(cccc3CN1Cc1ccccc1)C[C@@H](O)[C@H]2O | inactive
C=CCO/N=C(\C)c1c(O)c(C)c(-c2ccccc2)n(-c2ccccc2)c1=O | inactive
O=C(O)C1=C[C@H](c2cccs2)C[C@H](OCCCCO)O1 | inactive
Cc1csc(NC(=S)Nc2cccc(Cl)c2)n1 | 20.6 µM (active)
CCOCCn1[nH]c2ccccc2c1=O | inactive
CC(=O)c1cccc(OCC(=O)OCC(=O)Nc2cc(S(=O)(=O)N3CCCCC3)ccc2C)c1 | inactive
C[C@H](NC(=O)c1[nH]cnc1C(=O)Nc1nccs1)c1ccccc1 | inactive
CC(=O)NCc1ccc(-c2csc(NC(=O)CCCc3nc4ccccc4c(=O)[nH]3)n2)cc1 | inactive
Cc1cccc(-c2ncc(CN3CCC(CO)(CCCc4ccccc4)CC3)cn2)c1 | 18.4 µM (active)

SMILES | Potency
COc1cc(OC)cc(C(=O)NC(C(=O)N2CCC2)C(C)C)c1 (stereo not drawn) | inactive
CN(/N=C/c1ccccc1)C(=S)c1ccccc1 | inactive
CN(Cc1ccc(CNC[C@H]2O[C@@H](n3cnc4c(N)ncnc43)[C@H](O)[C@@H]2O)o1)S(C)(=O)=O | inactive
Cc1ccc(S(=O)(=O)Nc2ccc(F)c(S(=O)(=O)N3CCOCC3)c2)cc1 | inactive
CSc1ncc(Sc2ccccc2)c(C(=O)O)n1 | inactive
Cc1ccccc1SCC(=O)OCC(=O)N1CC(=O)Nc2ccccc21 | inactive
O=S(=O)(NCCc1ccccn1)c1cc(Cl)cc(Cl)c1O | inactive
O=c1nc(NO)ccn1C1CCCO1 (stereo not drawn) | inactive
COc1ccc(NC(=O)/C(C#N)=C\c2cc(OC)c(OCc3ccc(C(=O)O)cc3)cc2Br)cc1 | 16.4 µM (active)
Cc1nc(N)nc(Cl)c1CCC1OCCO1 | inactive
O=C(CSc1nnc(Nc2ccccc2F)s1)NC1CCCC1 | inactive
CCCSc1ccc([C@H]2N[C@@](Cc3ccccc3)(C(=O)OC)[C@H]3C(=O)N(C)C(=O)[C@@H]23)cc1 | inactive
COc1ccc(C2=NN(C(=O)c3ccccc3C(=O)O)C(c3ccccc3O)C2)cc1 (stereo not drawn) | inactive
CCc1[nH]nc(C(=O)N2CCCC(CO)(Cc3ccc(F)cc3F)C2)c1C (stereo not drawn) | inactive
Cc1ccc(O)c(NC(=O)COc2cc(C)ccc2C)c1 | inactive
O=C(NNC(=O)C1CCCC1)c1ccc(F)cc1 | inactive
CCOC(=O)C(=Cc1ccccc1OC)C(=O)OCC | 14.6 µM (active)
COc1cc(OC)cc(C(=O)NCC(=O)OCC(=O)NC(C)CCc2ccccc2)c1 (stereo not drawn) | inactive
CC(=O)NCC(=O)NC1CCCc2c1cnn2-c1ccccc1F (stereo not drawn) | inactive
Cc1noc(C)c1C(=O)N1CCOCC1 | inactive
O=C(Nc1sc2c(c1C(=O)O)CCC2)c1ccccc1F | inactive
O=C(NC1CCCCCC1)c1cccnc1Sc1ccc(Cl)cc1 | 18.4 µM (active)
O=C(c1cn(-c2ccccc2)nc1-c1cccnc1)N1CCN(S(=O)(=O)c2ccccc2F)CC1 | inactive
CSc1nnc(NC(=O)c2nc(S(=O)(=O)Cc3ccc(C)cc3)ncc2Cl)s1 | 1.16 µM (active)
Cc1cc(C)c(S(=O)(=O)c2ccccc2)c(OC(=O)c2c(F)cccc2Cl)n1 | 16.4 µM (active)
